High-throughput results (PubChem BioAssay)
ROMK mod – modulates human ROMK potassium channel activity; P48048; Tet-inducible ROMK, thallium flux fluorescence; actives lie on both sides; B-score at 10 µM; 2% of 130,000 active;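 active = signal ratio slope over the read window, or its plate-corrected B-score, at least 3 SD from the plate mean, either direction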;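 note: B-score of the F/F0 ratio slope over 7 to 12 s after thallium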
Measles CPE – protection of cells from measles virus | Measles virus-infected cells, CPE protection, absorbance | protection (pct of control), % at 4 µM | 1.5% of 140,000 active | AID 841; in the data active = protection mostly above about 24%, no sharp cut-off; inactive = mostly below about 26%
Cl transport mod – KCC2 (human) Cl- transport modulation; Q9H2X9; KCC2 cells, thallium flux FluoZin-2 fluorescence; B-score of Tl+ flux slope (higher = more flux/activation; lower = inhibition) at 10 µM; 2.2% of 190,000 active; AID 1456;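 active = thallium flux slope and its plate-corrected score both differing from the plate sample mean at a set confidence after two filtering rounds, in either direction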;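 note: slope of fluorescence scaled to starting intensity during 10 to 20 s after thallium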
Target sequence (Q9H2X9 whole entry, looked up): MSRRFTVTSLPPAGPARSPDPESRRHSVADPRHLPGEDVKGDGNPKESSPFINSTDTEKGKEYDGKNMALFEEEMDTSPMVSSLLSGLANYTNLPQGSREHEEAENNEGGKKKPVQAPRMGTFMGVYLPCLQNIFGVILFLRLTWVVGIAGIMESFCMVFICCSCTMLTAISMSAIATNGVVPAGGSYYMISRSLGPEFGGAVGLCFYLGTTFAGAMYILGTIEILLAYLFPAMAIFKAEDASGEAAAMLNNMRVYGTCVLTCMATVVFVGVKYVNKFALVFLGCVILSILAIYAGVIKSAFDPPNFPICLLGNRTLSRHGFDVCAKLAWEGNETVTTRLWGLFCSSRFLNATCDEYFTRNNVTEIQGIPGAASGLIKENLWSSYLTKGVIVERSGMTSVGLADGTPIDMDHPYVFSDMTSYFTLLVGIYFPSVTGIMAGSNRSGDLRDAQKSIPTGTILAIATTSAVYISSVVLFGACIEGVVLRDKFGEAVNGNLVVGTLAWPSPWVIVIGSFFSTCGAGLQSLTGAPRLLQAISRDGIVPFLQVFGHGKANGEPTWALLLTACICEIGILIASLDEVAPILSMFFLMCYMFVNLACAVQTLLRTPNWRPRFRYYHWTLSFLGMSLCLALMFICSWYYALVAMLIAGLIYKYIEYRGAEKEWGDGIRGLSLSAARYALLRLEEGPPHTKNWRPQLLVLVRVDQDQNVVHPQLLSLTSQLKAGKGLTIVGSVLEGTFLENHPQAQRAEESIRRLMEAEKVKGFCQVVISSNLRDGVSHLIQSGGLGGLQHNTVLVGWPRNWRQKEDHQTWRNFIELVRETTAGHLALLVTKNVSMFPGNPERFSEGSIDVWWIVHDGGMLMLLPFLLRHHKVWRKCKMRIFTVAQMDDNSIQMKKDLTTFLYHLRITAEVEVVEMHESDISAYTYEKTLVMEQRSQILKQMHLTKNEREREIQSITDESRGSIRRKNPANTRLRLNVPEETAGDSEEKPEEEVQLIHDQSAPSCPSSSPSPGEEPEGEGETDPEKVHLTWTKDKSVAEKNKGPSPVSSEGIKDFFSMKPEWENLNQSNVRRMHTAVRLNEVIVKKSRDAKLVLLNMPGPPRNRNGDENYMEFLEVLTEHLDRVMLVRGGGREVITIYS
HSV augment – HSV replication enhancement; HSV replication augmentation in cells, fold increase; maximum fold increase; 0.005% of 220,000 active; in the data active = maximum fold increase above about 1.5; inconclusive = no clear call, values can overlap the other calls; tested in PC3 cells
Arbovirus inh – blocks arbovirus infection. arbovirus infection cell-based antiviral screen. inhibition, % at 10 µM. AID 1251. 0.37% of 200,000 active; in the data active = inhibition above about 30%
KCC2 sec1 – KCC2 (human) modulation, secondary assay; normalised thallium flux (F/F0 slope) at 10 µM; 15% of 3,700 active; HEK293-KCC2, thallium flux, FluoZin2 fluorescence; hits give high values; shares compounds with Cl transport mod; AID 1713;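 active = thallium flux slope above the same plate's solvent-only control mean plus 3 SD; inconclusive = the two replicate wells disagree; inactive = no significant difference from solvent-only control wells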
KCC2 bumet counter – bumetanide-insensitive thallium flux in KCC2 cells with ouabain, counter-screen | shares compounds with Cl transport mod | normalized thallium flux at 10 µM | HEK293-KCC2 + bumetanide/ouabain, thallium flux FluoZin2; hits give high values | 49% of 3,700 active;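 active = thallium entry rate above the same plate's blocked-transporter control wells by more than 3 SD; inconclusive = the two repeat wells disagree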;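 note: raw slope of fluorescence over initial fluorescence between 10 and 20 s after thallium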
KCC2 secondary2 – confirmation of human KCC2 transport modulators. shares compounds with Cl transport mod. HEK293-KCC2, thallium flux FluoZin2 fluorescence; actives lie on both sides; F/F0 rise rate, 10–20 s post-thallium. normalized thallium flux at 10 µM. 23% of 3,700 active;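 active = thallium flux slope more than 3 SD above or below the plate's solvent-only control mean, mostly below; inconclusive = the two repeat wells disagreed; inactive = no significant shift from solvent-only controls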;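 note: raw slope with 0.1% DMSO as baseline and bumetanide as block control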
HEK293 Tl flux – acts in parental HEK cells, KCC2 counter-screen; shares compounds with Cl transport mod; HEK293 parental cells, thallium flux FluoZin2, ouabain; baseline-ratio fluorescence slope, 10–20 s after thallium; thallium flux rate (normalised fluorescence) at 10 µM; 46% of 3,700 active;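 active = thallium flux rate significantly above the same plate's solvent-only control wells, beyond their mean plus 3 SD; inconclusive = the two replicate wells gave conflicting results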
KCC2 ouabain – confirmation of human KCC2 modulators with ouabain; AID 1717; HEK293-KCC2, thallium flux FluoZin2 fluorescence; bidirectional: low = inhibitor, high = activator; shares compounds with Cl transport mod; raw Tl+ flux slope (below DMSO = inhibition, above = activation) at 10 µM; 48% of 3,700 active;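 active = thallium flux slope beyond 3 SD from same-plate DMSO control mean in most replicates, usually higher, sometimes lower; inconclusive = repeat tests gave conflicting results; inactive = no significant difference from controls in most replicates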;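 note: slope of initial-normalized fluorescence between seconds 10 and 20 after thallium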
HEK293 Tl flux2 – parental HEK flux effect, counter-screen 2. AID 1718. 33% of 3,700 active. shares compounds with Cl transport mod. HEK293 parental, thallium flux FluoZin-2 fluorescence slope. thallium flux slope at 10 µM;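 active = thallium flux slope above the same plate's solvent-control mean plus 3 SD in both duplicate wells; inconclusive = duplicate wells that disagreed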;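 note: run without ouabain in cells lacking the KCC2 cotransporter; slope of fluorescence scaled to its starting value between 10 and 20 s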
* marks the source's active call; other numbers are inactive results; i = inactive; u = inconclusive; x = no result shown. Most compounds without a hit are left out; they make up all but 4% or so of the library.

SMILES | ROMK mod | Measles CPE | Cl transport mod | HSV augment | Arbovirus inh | KCC2 sec1 | KCC2 bumet counter | KCC2 secondary2 | HEK293 Tl flux | KCC2 ouabain | HEK293 Tl flux2
S=c1nc[nH]c2c1cnn2-c1ccccc1 | x | x | 149* | i | x | 0.052* | 0.16* | 0.067* | 0.093* | 0.11* | 0.051*
O=C(N/N=C\c1ccc(Cl)s1)C1COc2ccccc2O1 (stereo unspecified) | 0.29 | x | 12* | i | x | 0.0094 | 0.011* | 0.035 | u | u | 0.013
O=C(Nc1cccc2ccccc12)c1cc2c(cc1Br)OCO2 | x | x | 0.49 | i | x | x | x | x | x | x | x
COc1ccc(OCCCC(=O)NCCc2ccc(OC)c(OC)c2)cc1 | 0.58 | 7 | 0.46 | i | 5 | x | x | x | x | x | x
NC(=O)CSc1nc2c(sc3ccccc32)c(=O)n1CCCC(=O)NCC1CCCO1 (stereo unspecified) | x | x | -0.77 | i | x | x | x | x | x | x | x
O=S(=O)(c1cccs1)N1CN(C2CCCCC2)c2nc3ccccc3nc21 | x | x | -1.8 | i | x | x | x | x | x | x | x
COc1ccc(N(C)S(=O)(=O)c2ccc(Cl)c(C(=O)NCCc3ccc(Cl)cc3)c2)cc1 | -1 | x | -6.1* | i | -5 | 0.013 | 0.0031 | 0.018* | 0.0054* | 0.0095* | 0.0086
Cc1ccccc1N(CC(=O)NCCSc1ccccn1)S(=O)(=O)c1ccccc1 | -0.018 | x | -2.9* | i | -7 | 0.008 | 0.006 | 0.031 | 0.007 | 0.019 | 0.0098
N#Cc1nc(Cc2cccc3ccccc23)oc1NCc1ccco1 | -0.45 | 9 | x | i | -7 | u | 0.0049 | u | u | 0.014* | 0.011
CCOC(=O)C(CC)(CCC(=O)O)c1csc(N)n1 (stereo unspecified) | 0.52 | 11 | x | i | 10 | x | x | x | x | x | x
O=c1nc2n(c3sc4c(c13)CCC4)Cc1ccccc1-2 | x | x | x | x | -7 | x | x | x | x | x | x
S=c1nccc(-c2cccs2)[nH]1 | -0.26 | x | 2.8 | i | -1 | x | x | x | x | x | x
CCOC(=O)Cc1csc(NC(=O)c2ccc(C)cc2)n1 | -0.38 | x | -0.074 | i | -5 | x | x | x | x | x | x
COc1cccc(-c2nc(NCCN3CCOCC3)c3ccccc3n2)c1O | -0.84 | 5 | -0.041 | i | -34 | 0.01 | 0.0072 | 0.033 | 0.0078 | 0.021 | u
Cc1onc(-c2cccc(Cl)c2Cl)c1C(=O)O/N=C(\N)c1ccc([N+](=O)[O-])o1 | x | x | -4.9* | i | x | 0.007 | 0.0033 | u | 0.0048* | 0.017 | 0.0079*
O=c1c2nccnc2[nH]c(=S)n1Cc1ccccc1 | 0.046 | x | 0.93 | i | 0 | x | x | x | x | x | x
CCCCOc1ccc(Cc2c(COCC)[nH]c(=S)[nH]c2=O)cc1 | -0.59 | x | 15* | i | -14 | u | 0.099* | 0.043* | 0.026* | 0.053* | 0.028*
CC12CCCCN1CCCc1c2[nH]c2ccccc12 (stereo unspecified) | 0.17 | 1 | 8.2* | i | -1 | u | 0.0044 | 0.029 | 0.0077 | u | 0.011
CNc1nc(-c2ccc3c(c2)CCN3C(=O)c2ccccc2C)cs1 | 0.5 | x | x | i | -15 | x | x | x | x | x | x
CCn1c(=O)n(CC)c2cc(S(=O)(=O)N3CCC(c4ccccc4)CC3)ccc21 | -2.5 | 31 | x | i | 2 | 0.0062 | 0.0047 | 0.025* | 0.007 | 0.017* | 0.01
C=CCn1nc([N+](=O)[O-])nc1Sc1cccc2cccnc12 | 0.97 | 12 | 12* | i | -31 | 0.015* | 0.06* | 0.03 | 0.018* | 0.036* | 0.011*
COc1ccc(-c2[nH]ncc2CN(Cc2nccn2C)C(C)C)c(F)c1 | -0.26 | x | 0.8 | i | 1 | x | x | x | x | x | x
COc1ccc(NC(=O)CSc2nnc(CNc3ccc(F)cc3)o2)c(OC)c1 | x | 11 | -4.1* | i | 6 | 0.0073 | 0.0056 | 0.033 | 0.0071 | u | 0.011
O=C1c2ccccc2C(=O)N1CCOc1ccccc1 | x | x | -0.42 | i | x | x | x | x | x | x | x
Cc1cccc(C)c1Nc1c(-c2ccccn2)nc2ccccn12 | 0.025 | x | 0.23 | i | -29 | x | x | x | x | x | x
SMILES | ROMK mod | Measles CPE | Cl transport mod | HSV augment | Arbovirus inh | KCC2 sec1 | KCC2 bumet counter | KCC2 secondary2 | HEK293 Tl flux | KCC2 ouabain | HEK293 Tl flux2
CCOCc1[nH]c(=S)[nH]c(=O)c1Cc1ccc(OCC(C)C)cc1 | 0.29 | x | 22* | i | -12 | 0.014* | 0.061* | 0.039 | u | 0.04* | u
CCOc1ccc(N/C(SC)=C(/C#N)C(N)=O)cc1 | -0.95 | 6 | x | i | -4 | x | x | x | x | x | x
Cc1ccc2c(C)cc(=S)[nH]c2c1 | -1.1 | x | 29* | i | 0 | 0.0079 | 0.02* | 0.036 | 0.024* | 0.03* | 0.021*
O=C(O)CCc1ccc(-c2ccc(F)cc2)n1CC1CCCO1 (stereo unspecified) | x | 8 | 0.6 | i | 7 | x | x | x | x | x | x
Cc1ccc(/C=C/C(=O)N2CCC(Cc3ccccc3)CC2)cc1 | 0.0009 | 1 | -3.4 | i | 1 | x | x | x | x | x | x
O=C(Nc1nnc(-c2ccncc2)o1)c1ccc(Br)s1 | 0.42 | x | 4.6* | i | -13 | 0.017 | 0.0096* | 0.031 | 0.014* | 0.02 | 0.015*
COc1ccc(C(=O)NNC(=S)NC(=O)c2ccc(Br)o2)cc1OC | -0.13 | x | 6.3* | i | -25 | 0.0065 | 0.021* | 0.038* | 0.02* | u | 0.021*
CCOC(=O)C1CCCN(C(=O)CCCn2nc(C)n3c(cc4sccc43)c2=O)C1 (stereo unspecified) | x | 6 | -4.2* | i | 1 | 0.009 | 0.0088* | 0.033 | 0.007 | 0.021 | 0.011
CCN1C(=O)c2cccc3c(S(=O)(=O)NCC4CCCO4)ccc1c23 (stereo unspecified) | x | x | 1.7 | i | x | x | x | x | x | x | x
COc1ccc(CNC(=O)C/C(C)=N/NC(=O)C23CC4CC(CC(C4)C2)C3)cc1 | 0.034 | x | 0.16 | i | 1 | x | x | x | x | x | x
CC(C)(C)C(=O)NC(=S)NNC(=O)c1ccc(Cl)cc1Cl | -0.53 | x | 38* | i | -20 | 0.031* | 0.05* | 0.039 | 0.053* | 0.058* | 0.017*
CCOC(=O)Cc1csc(NC(=O)COc2cc(C)cc(C)c2)n1 | 0.22 | x | -0.95 | i | 16 | x | x | x | x | x | x
COc1cccc(CN(C)C(=O)c2cc(COc3ccc4ncccc4c3)on2)c1 | -1.3 | x | x | i | 9 | 0.0071 | 0.0036 | 0.025* | u | 0.014* | 0.0099
O=C(Nc1ccc(Cl)c(Cl)c1)N(CCCN1CCOCC1)Cc1cccs1 | x | 1 | -3* | i | -13 | 0.0098 | 0.0063 | 0.033 | 0.007 | 0.021 | 0.011
